Results from PubChem BioAssay (NCATS).
Records with an inconclusive call do not appear. Calls of active or inactive are those of the source. The call rests on the fitted dose curve; in most records, active means well fitted inhibition curve with a large enough effect; inconclusive means small, poorly fitted or top-dose-only effect; inactive means no such curve, though single readings can be large or run the other way.

Target: Cytochrome P450 3A4 (Homo sapiens) (UniProt P08684)
Test: qHTS Assay for Inhibitors and Substrates of Cytochrome P450 3A4 (AID 884); further: nearly all actives have a fitted effect of over 50% in size
Settings: recombinant CYP3A4, Luciferin-PPXE luminescence; series mostly up to 57.1 µM
Procedure: NIH Molecular Libraries Screening Centers Network [MLSCN]
NIH Chemical Genomics Center [NCGC]
The P450 gene superfamily is involved in the metabolism and clearance of xenobiotics. This assay used human CYP3A4 to measure the dealkylation of luciferin-6' phenylpiperazinylyl (Luciferin-PPXE; […]) to luciferin. The luciferin is then measured by luminescence after the addition of a luciferase detection reagent. Luciferin-PPXE concentration in the assay was equal to its KM for CYP3A4. Inhibitors and some substrates limit the production of luciferin, and decrease measured luminescence.
NCGC Assay Protocol Summary:
Two uL of enzyme and substrate mix (final concentrations: 20nM CYP3A4, 25uM Luciferin-PPXE, 200mM KPO4) were dispensed into a white, solid bottom 1536-well microtiter plate. 23nL of compound was transferred by a pin tool. The plate was incubated at RT for 10 min. Two uL of an NADPH regeneration solution (Promega supplied reagent) was dispensed and the reaction was allowed to continue for 60 min at RT. Then the reaction was stopped by reconstituted luciferin detection buffer. After another 20 min of incubation the plate was read on the ViewLux (Perkin Elmer) at 60 sec exposure and 2x2 binning. This protocol was carried out with Promega-Glo reagents and further information can be found at http://www.promega.com/tbs/tb325/tb325.pdf. Data were normalized to the to AC100 inhibition (57 uM ketoconazole).
Keywords: P450, CYP3A4, Luciferase, MLSMR, MLSCN, NIH Roadmap, qHTS, NCGC
Potency means the concentration at half of the fitted maximal effect.

Sequence of Cytochrome P450 3A4 (Homo sapiens) (P08684 whole entry, looked up): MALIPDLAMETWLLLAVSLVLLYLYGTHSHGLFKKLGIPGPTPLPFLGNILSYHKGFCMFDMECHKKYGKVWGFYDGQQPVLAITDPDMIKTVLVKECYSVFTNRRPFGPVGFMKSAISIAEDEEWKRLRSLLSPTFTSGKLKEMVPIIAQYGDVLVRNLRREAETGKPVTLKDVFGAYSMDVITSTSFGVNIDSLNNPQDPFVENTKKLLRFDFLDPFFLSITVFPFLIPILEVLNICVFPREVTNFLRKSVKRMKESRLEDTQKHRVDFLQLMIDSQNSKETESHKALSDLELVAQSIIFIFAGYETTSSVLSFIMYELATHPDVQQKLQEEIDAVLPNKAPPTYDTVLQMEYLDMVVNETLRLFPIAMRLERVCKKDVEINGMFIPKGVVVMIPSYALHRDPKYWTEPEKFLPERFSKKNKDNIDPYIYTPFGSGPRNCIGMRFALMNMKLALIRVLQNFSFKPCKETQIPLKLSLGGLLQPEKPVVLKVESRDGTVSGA

Row | Structure (SMILES) | Potency
1 | Cc1cccc(C)c1OC[C@H](C)N | inactive
2 | Fc1ccc(Nc2ccnc(-c3ccc4c(c3)OCO4)n2)cc1 | 2 µM (active)
3 | CC1(C)C=CC(=O)[C@]2(C)C1CC(=O)[C@]1(C)C2CC[C@@]2(C)C(c3ccoc3)OC(=O)C3OC321 (stereo not given in full) | 2 µM (active)
4 | Cc1cccc(CNc2ccnc(-c3ccc(C(=O)N(C)C)cc3)n2)c1 | inactive
5 | COc1cccc(-c2nccc(NCc3ccccc3)n2)c1 | 3.98 µM (active)
6 | Cn1c(=O)c(-c2ccc(F)cc2)nc2cnc(Oc3ccccc3)nc21 | inactive
7 | COc1ccccc1CNc1nc(-c2ccc3c(c2)OCO3)nc2ccccc12 | 1.26 µM (active)
8 | COc1ccc(CNc2ccnc(-c3cccnc3)n2)c(OC)c1 | 0.631 µM (active)
9 | CN(Cc1ccco1)c1ncnc2ccc(-c3ccc4c(c3)OCO4)cc12 | 2.51 µM (active)
10 | N#Cc1ccc(CN2CCCC3(CCN(S(=O)(=O)c4ccccc4)CC3)C2)cc1 | 3.16 µM (active)
11 | Cc1ccccc1-c1cncnc1Nc1ccccc1 | 0.631 µM (active)
12 | CN(Cc1ccco1)c1nc(-c2ccc3c(c2)OCO3)nc2ccccc12 | 1.58 µM (active)
13 | NC(Cc1ccc(O)c(O)c1)C(=O)O (stereo not given) | inactive
14 | CCN1CCC[C@@H]1CNC(=O)c1cc(S(N)(=O)=O)ccc1OC | inactive
15 | O=S(=O)(c1ccccc1)N1CCC2(CCCN(Cc3ccncc3)C2)CC1 | 3.98 µM (active)
16 | CN1CCN(c2ncc3nc(-c4ccc(Cl)cc4)c(=O)n(C)c3n2)CC1 | inactive
17 | O=C(c1ccco1)N1CCC2(CCN(Cc3nccs3)CC2)CC1 | inactive
18 | c1ccc(CNc2ccnc(-c3ccc4c(c3)OCO4)n2)cc1 | 0.794 µM (active)
19 | N#Cc1cccc(NC(=O)N2CCCC3(CCN(C(=O)c4ccco4)CC3)C2)c1 | 5.01 µM (active)
20 | Cc1cnc(CNc2ncncc2-c2ccccc2CN(C)C)cn1 | 3.16 µM (active)

Row | Structure (SMILES) | Potency
21 | COc1ncc2nc(-c3ccc(F)cc3)c(=O)n(Cc3ccc(F)cc3)c2n1 | 3.16 µM (active)
22 | N#Cc1cccc(-c2nccc(-n3ccnc3)n2)c1 | 2.51 µM (active)
23 | COc1cccc(-c2nccc(NCc3ccccc3OC)n2)c1 | 2.51 µM (active)
24 | COc1ccccc1-c1cncnc1N1CCN(C)CC1 | 2.51 µM (active)
25 | COc1ccc(-n2c(=O)c(C)nc3cncnc32)cc1 | 5.01 µM (active)
26 | c1cncc(-c2nc(NCCN3CCOCC3)c3ccccc3n2)c1 | 7.94 µM (active)
27 | COc1cc2ccc(=O)oc2cc1O | inactive
28 | COc1cccc(-c2nc(NCc3cccs3)c3ccccc3n2)c1 | 3.16 µM (active)
29 | c1ccc2c(Nc3ccncc3)nc(-c3ccoc3)nc2c1 | 1.26 µM (active)
30 | O=C(c1cnccn1)N1CCC2(CC1)CCN(c1ccccn1)CC2 | inactive
31 | CN1CCN(c2ncncc2-c2ccoc2)CC1 | 7.94 µM (active)
32 | COc1cccc(Cn2c(=O)c(-c3cccc(C#N)c3)nc3cnc(OC)nc32)c1 | 3.16 µM (active)
33 | COc1ccc2[nH]cc(CCNc3ccnc(-c4ccccc4Cl)n3)c2c1 | 2 µM (active)
34 | Cn1cccc1C(=O)N1CCC2(CCN(C(=O)Nc3ccccc3)CC2)CC1 | inactive
35 | O=c1c(-c2cccs2)nc2cnc(N3CCNCC3)nc2n1C1CC1 | 6.31 µM (active)
36 | COc1ccc2[nH]cc(CCNc3ncnc4ccc(-c5c(C)noc5C)cc34)c2c1 | 3.16 µM (active)
37 | Cn1c(=O)c(-c2ccccc2)nc2cnc(Oc3ccccc3)nc21 | inactive
38 | CS(=O)(=O)N1CCC2(CCCN(C(c3ccccc3)c3ccccc3)C2)CC1 | 3.98 µM (active)
39 | O=S(=O)(c1ccccc1)N1CCC2(CCCN(c3ccccc3)C2)CC1 | 3.98 µM (active)
40 | CS(=O)(=O)Nc1cccc(-c2ccc3ncnc(Nc4ccc(F)cc4)c3c2)c1 | 7.94 µM (active)
